Bioassay records: PubChem BioAssay, National Center for Advancing Translational Sciences (NCATS)
HCV inh = inhibitors of hepatitis C virus infection | Huh7.5.1 HCVcc-Cre infection, luciferase reporter, 44 h | hit rate 3.4% among 340,000 | Potency, µM (top dose mostly 41.8 µM), most hits filed as inhibitors
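After 44 h co-culture of compound, cells and HCVcc-Cre (~0.5 moi), substrate is added for 15 min at room temperature and luciferase measured over 15 sec. Cells were seeded at 1,000/well and pre-cultured 4 h.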
VACV Venus inh = vaccinia inhibition (Venus reporter). Vaccinia virus Venus reporter expression, fluorescence. Potency, µM (top dose mostly 36.5 µM), most hits filed as inhibitors. hit rate 0.46% among 330,000. AID 720580; calls by dose curve; tested in A549 cells; also: nearly all actives have a fitted effect of over 30% in size
Vaccinia mCherry = vaccinia inhibition (mCherry reporter). Potency, µM (series often up to 36.5 µM), actives largely listed as inhibitors. hit rate 0.63% among 310,000. Vaccinia virus mCherry reporter infection, fluorescence; calls by dose curve; tested in A549 cells; also: nearly all actives have a fitted effect of over 35% in size
NS1 function inh = influenza NS1 inhibition | Potency, µM (highest dose often 46.1 µM) | hit rate 0.4% among 270,000; calls by dose curve; also: actives are rising curves; nearly all actives have a fitted effect of over 50% in size
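Growth recovery, yeast-based: influenza A NS1 expressed in S. cerevisiae causes slow growth, and suppressors are detected by OD600. The parent strain without NS1 is used as positive control.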
Pf growth 48h = inhibits P. falciparum growth in the first generation, 48 h; P. falciparum luciferase growth in erythrocytes, 48 h; Potency, µM (doses to about 28.7 µM), usual class: inhibitors; hit rate 5.9% among 310,000; AID 504832
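Firefly luciferase activity from engineered P. falciparum reports growth; inhibitors lower the luminescent signal. Cultures contained 2% hematocrit erythrocytes at 0.1% final parasitemia.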
Pf growth 96h = inhibits malaria parasite growth, 96 h; Potency, µM (series often up to 28.7 µM), usual class: inhibitors; hit rate 6.9% among 320,000; AID 504834; P. falciparum luciferase reporter growth, 96 h
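Compounds incubated with erythrocytes infected by luciferase-expressing P. falciparum (2% hematocrit, 0.05% parasitemia final) for 96 hours, 37 C in 5% CO2. Growth inhibition scored as decreased luciferase luminescence.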
Large screens that a line does not name were inactive. Only some compounds are listed: those with a hit (about 11% of all), similar ones and a draw of the others. Unless noted, calls follow the shape of the dose curve; as a rule, active = well fitted inhibition curve with a large enough effect; inconclusive = small, poorly fitted or top-dose-only effect, or another doubt; inactive = no such curve, though single readings can be large or run the other way.

O=C(Cn1cnc2ccccc2c1=O)NCCC(=O)N1CCC2(CC1)OCCO2	none (no result: Pf growth 96h)
Cc1cccn2c(=O)c3cc(C#N)c(=O)n(-c4nnc(SCc5ccc(Cl)cc5)s4)c3nc12	none (no result: HCV inh, NS1 function inh, Pf growth 48h, Pf growth 96h)
CC1CN(S(=O)(=O)c2cccc(C(=O)NCc3ccco3)c2)CC(C)O1 (stereo not drawn)	Pf growth 96h inconclusive (no result: VACV Venus inh, Vaccinia mCherry, NS1 function inh)
CCOCCCn1cc(C(=O)c2cc(Br)ccc2O)cc(C#N)c1=O	Pf growth 48h 5.2µM, Pf growth 96h inconclusive (no result: NS1 function inh)
Cc1ccc(O)c(C(=O)c2cc(C#N)c(=O)n(C(C)c3ccccc3)c2)c1 (stereo not drawn)	Pf growth 48h 3.3µM, Pf growth 96h 5.9µM (no result: NS1 function inh)
O=C(C1CC1)N(CCc1ccccc1)Cc1nc2ccccc2c(=O)[nH]1	VACV Venus inh inconclusive, Pf growth 96h 15µM (no result: Vaccinia mCherry)
Cc1nn(C)c2ncc(C(N)=O)c(Oc3cccnc3)c12	none
CC(C)c1ccc(S(=O)(=O)N2CCC(C(=O)NCc3ccco3)CC2)cc1	Pf growth 48h 3.3µM, Pf growth 96h 2.6µM (no result: NS1 function inh)
CCOC(=O)c1cnc2c(-c3ccc(Cl)cc3)c(C)nn2c1N	Pf growth 96h 9.3µM
CC(=O)c1c(C(C)=O)c(C)n(CCCCn2c(C)c(C(C)=O)c(C(C)=O)c2C)c1C	none (no result: HCV inh, VACV Venus inh, Vaccinia mCherry, Pf growth 48h, Pf growth 96h)
COc1ccccc1NS(=O)(=O)c1ccc(N/N=C/c2c(C)nn(-c3ccccc3)c2N2CCCC2)c([N+](=O)[O-])c1	HCV inh inconclusive, Pf growth 48h 3.3µM, Pf growth 96h inconclusive
CC(C)(C)c1ccc(C(=O)N/C(=C\c2cccs2)C(=O)NCc2ccco2)cc1	Pf growth 48h inconclusive, Pf growth 96h 8.3µM (no result: VACV Venus inh, Vaccinia mCherry)
O=C(c1cnn2ccccc12)N(Cc1ccco1)C1CCCC1	Pf growth 96h 10µM (no result: Pf growth 48h)
O=C(N1CCOCC1)N1CCc2ccccc21	Pf growth 96h 12µM (no result: VACV Venus inh, Vaccinia mCherry)
CC1=C(C#N)C(c2cn(-c3ccccc3)nc2-c2cccs2)C(C#N)=C(C)N1	Pf growth 48h 1.7µM
COc1ccc(OC)c(CN2CCN(C(=O)c3ccc(S(=O)(=O)N4CCCCCC4)cc3)CC2)c1	none (no result: HCV inh, NS1 function inh, Pf growth 48h, Pf growth 96h)
O=C(NCCCN1CCOCC1)c1ccc(Sc2cccc(Cl)c2)c([N+](=O)[O-])c1	HCV inh 11.2µM, Vaccinia mCherry inconclusive, Pf growth 96h inconclusive
O=C(NCc1ccco1)C1CCCN(S(=O)(=O)c2ccc(Br)cc2)C1 (stereo not drawn)	Pf growth 96h 15µM
COc1cc(C(=O)OCc2csc(CC(=O)Nc3ccccc3C)n2)ccc1OCC(C)C	HCV inh inconclusive, Pf growth 48h 13µM, Pf growth 96h 9.3µM (no result: NS1 function inh)
Cc1nc(-c2cccc(F)c2)sc1CCNC(=O)c1ccc(F)c(F)c1	none (no result: HCV inh, NS1 function inh, Pf growth 48h, Pf growth 96h)
O=C(COc1ccc(Br)cc1CO)Nc1ccc(F)cc1	HCV inh inconclusive
C=CCOC(=O)C1=C(C)NC(=O)NC1c1cn(-c2ccccc2)nc1-c1cccs1 (stereo not drawn)	HCV inh inconclusive, Pf growth 48h 15µM, Pf growth 96h inconclusive
Cc1nn(Cc2ccccc2)c(C)c1C(=O)N1CCN(S(=O)(=O)/C=C/c2ccccc2)CC1	Pf growth 48h 11.7µM, Pf growth 96h 4.15µM (no result: VACV Venus inh, Vaccinia mCherry, NS1 function inh)
O=C(c1ccncc1)N1CCCC(N2CCN(c3cccc(C(F)(F)F)c3)CC2)C1 (stereo not drawn)	Pf growth 96h inconclusive (no result: VACV Venus inh, Vaccinia mCherry)
O=C(NCc1ccccc1)C(c1ccccc1)N(Cc1cccs1)C(=O)c1cnccn1 (stereo not drawn)	Pf growth 96h 0.26µM (no result: VACV Venus inh, Vaccinia mCherry)
CCCC1O[C@@H]2CC3C4CCC5=CC(=O)C=C[C@]5(C)C4C(OC(C)=O)C[C@]3(C)[C@]2(C(=O)COC(C)=O)O1 (stereo partly drawn)	Pf growth 48h 9.3µM, Pf growth 96h 1.2µM (no result: VACV Venus inh, Vaccinia mCherry)
NC1=NC(c2cn(-c3ccccc3)nc2-c2cccs2)n2c(nc3ccccc32)N1 (stereo not drawn)	Pf growth 48h inconclusive, Pf growth 96h inconclusive (no result: Vaccinia mCherry)
CC[C@H](C)C(C(=O)N1CCN(C(=O)OC(C)(C)C)CC1)n1cc(C(CO)NC(=O)OC(C)(C)C)nn1 (stereo partly drawn)	Pf growth 96h inconclusive
O=C(CCC1N=C2c3ccccc3N=C(SCc3ccc(Cl)cc3)N2C1=O)NCCc1ccccc1 (stereo not drawn)	none (no result: HCV inh, NS1 function inh, Pf growth 48h, Pf growth 96h)
CC(=O)c1ccc(COC(=O)c2cc3ccccc3oc2=O)cc1	Pf growth 96h 13µM (no result: VACV Venus inh, Vaccinia mCherry)
Cc1ccc(C(C)C)c(OCC(=O)Nc2ccc3c(c2)nc(CN2CCCC2)n3C)c1	HCV inh inconclusive, VACV Venus inh inconclusive, Pf growth 96h 13.1µM (no result: Vaccinia mCherry, Pf growth 48h)
CCCOc1ccc(-c2nnn(CC(=O)c3ccc4c(c3)OCCO4)n2)cc1	HCV inh inconclusive, Pf growth 48h inconclusive, Pf growth 96h 7.4µM
Cc1cc(C)c2oc(=O)cc(CN3CCOCC3)c2c1	none
Cc1cnc(C(=O)N2CCN(S(=O)(=O)c3ccc4ccccc4c3)CC2)cn1	Pf growth 96h 9.3µM (no result: VACV Venus inh, Vaccinia mCherry, Pf growth 48h)
Clc1ccc(N2CCN(c3nc4nonc4nc3N3CCSCC3)CC2)nc1	none
O=C(c1cnn2ccccc12)N1CCN(C2CCCCC2)CC1	none (no result: Pf growth 48h)
CC(=O)c1ccc(N(CC(=O)NC2CCS(=O)(=O)C2)S(=O)(=O)c2ccc(C)cc2)cc1 (stereo not drawn)	none (no result: NS1 function inh, Pf growth 48h, Pf growth 96h)
O=C(c1ccco1)N1CCc2ccccc21	none (no result: VACV Venus inh, Vaccinia mCherry, NS1 function inh)
Cc1cc(S(=O)(=O)NC2CCCCC2)ccc1-n1cnnn1	none
C=CCn1cc(C(=O)c2cc(Br)ccc2O)cc(C#N)c1=O	Vaccinia mCherry inconclusive, Pf growth 48h inconclusive, Pf growth 96h inconclusive
Cc1ccc(C(=O)Nc2ccc(N3CCN(C(=O)c4cccs4)CC3)cc2)c(Cl)c1	HCV inh inconclusive, Pf growth 48h 9.28µM
C=CC[N+]1([C@H]2C[C@H]3[C@@H]4CC[C@H]5C[C@H](O)[C@@H](N6CCOCC6)C[C@]5(C)[C@H]4CC[C@]3(C)[C@H]2OC(C)=O)CCCC1	Pf growth 48h 6.7µM, Pf growth 96h 4.3µM (no result: HCV inh, VACV Venus inh, Vaccinia mCherry, NS1 function inh)
CC(=O)OCC(=O)C1(O)CCC2C3CCC4=CC(=O)C=CC4(C)C3C(O)CC21C (stereo not drawn)	none
N#Cc1ccccc1N/C=C/C(=O)c1ccc(Cl)cc1	HCV inh inconclusive, VACV Venus inh inconclusive (no result: NS1 function inh, Pf growth 48h, Pf growth 96h)
O=S(=O)(c1ccccc1)c1nc(-c2ccco2)oc1Nc1ccccc1	Pf growth 48h inconclusive, Pf growth 96h inconclusive
O=C(N1CCOCC1)N1CCN(Cc2ccccc2)CC1	Pf growth 96h 1.7µM (no result: VACV Venus inh, Vaccinia mCherry)
O=C(COc1ccccc1)Nc1ccc(S(=O)(=O)N2CCCCCC2)cc1	Pf growth 96h inconclusive (no result: VACV Venus inh, Vaccinia mCherry, Pf growth 48h)
Cc1nn(-c2ccccc2)c(N2CCCC2)c1/C=N/Nc1ccc(S(=O)(=O)Nc2ccccc2)cc1[N+](=O)[O-]	Pf growth 48h 3.3µM, Pf growth 96h inconclusive
CCOc1ccc(S(=O)(=O)N2CCC(C(=O)NCC3CCCO3)CC2)cc1C (stereo not drawn)	Vaccinia mCherry inconclusive, Pf growth 96h 2.3µM
Cc1ncoc1C(=O)N1CCCC(C(=O)c2cccc(C(F)(F)F)c2)C1 (stereo not drawn)	Pf growth 96h inconclusive
CCc1cccc(NC(=O)Cn2c(=O)n(CCC(=O)NCc3ccccc3Cl)c(=O)c3sccc32)c1	none (no result: HCV inh, NS1 function inh, Pf growth 48h, Pf growth 96h)
